Source: PubChem
Sampled rows, rich in hits. Any-hit rate of the full collection: about 4%.
HIF-2a block: HIF-2a reporter inhibitors, primary screen, luminescence, 786-0 RCC cells; 786-0 RCC cells HIF-2a reporter, luciferase luminescence, overnight; inhibition, % at 18.8 µM; actives 0.72% (n = 360,000);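 active means inhibition of the luminescence signal of 40% or more relative to plate controls, in a single-dose primary screen at 18.75 µM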
KKLEB cytotox: cytotoxicity in KKLEB CF airway cells, primary screen, cytotoxicity control for CF NF-kB inhibitor project, cell-based, uHTS, fluorescence assay plates; KKLEB CF airway cells viability, ATPlite luminescence, overnight; stronger effect = lower value; cells stimulated with P. aeruginosa culture filtrate; activity change (cytotoxicity), % at 5 µM; actives 0.36% (n = 360,000);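 active means corrected activity change at or below -50% at 5 µM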
CF NFkB inh: inhibitors of PAF-induced NF-kB signaling, primary screen, cell-based, GFP fluorescence, uHTS | KKLEB NF-kB-GFP reporter, GFP fluorescence overnight | inhibition, % at 5 µM | actives 0.86% (n = 360,000);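 active means at least 50% inhibition at 5 µM, scaled per plate between neutral and stimulator controls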;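 further: PAF is a Pseudomonas aeruginosa culture filtrate used as stimulus; plate controls were PAF-stimulated DMSO wells for no effect and unstimulated DMSO wells for full effect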
TROY NFkB inh: inhibitors of TROY-driven NF-kB signaling, primary screen, Q293 LMP1-TROYcd cells, NF-kB luciferase, uHTS. inhibition, % at 10 µM. Q293 LMP1-TROYcd NF-kB luciferase reporter, 4 h. actives 0.98% (n = 360,000);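 active means compounds whose plate-normalised and pattern-corrected inhibition of the luciferase reporter signal at the single screening dose is 50% or more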
Peg3 promoter: Peg3 promoter-driven luciferase inhibitors, primary screen, cell-based, HeLa, luciferase luminescence. HeLa PEG-Prom luciferase reporter, overnight. inhibition, % at 20 µM. actives 1.7% (n = 360,000);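 active means inhibition of at least 50% at 20 µM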
TWEAK Fn14 block: inhibitors of TWEAK-Fn14 signaling, primary screen, luciferase reporter cells, uHTS | TWEAK-stimulated Fn14 reporter cells, luciferase luminescence, 8 h | inhibition, % at 10 µM | actives 2% (n = 360,000); in the data active means inhibition above about 50%
An asterisk follows results filed as active; / = no result given.

SMILES | HIF-2a block | KKLEB cytotox | CF NFkB inh | TROY NFkB inh | Peg3 promoter | TWEAK Fn14 block
COc1ccc(NS(=O)(=O)c2cc(NC(=O)Cc3cccs3)ccc2C)cc1 | 11 | 2 | 9 | 82* | 9 | 94*
Fc1ccc(-c2nc3c4ccccc4ccn3c2Cc2ccccc2C(F)(F)F)cc1 | -108 | -10 | 8 | 59* | -32 | -2
COc1ccc(NC(=O)c2ccc(Cl)nc2)cc1S(=O)(=O)N1CCOCC1 | 9 | -1 | 3 | 5 | 5 | 14
CCOc1cc(/C=C2\COc3ccccc3C2=O)ccc1OCC(=O)N(C)C | 25 | -12 | 19 | 2 | 62* | 79*
COC(=O)CSc1ncnc2c1cnn2Cc1ccccc1 | 18 | -8 | 5 | 8 | -9 | 4
COc1cc(CN(C)C)cc(C=O)c1O | 13 | 2 | 16 | 8 | 3 | 13
CC1CN(c2ccc([N+](=O)[O-])c(NCCOc3ccccc3)c2)CC(C)N1 (stereo not given) | -6 | -1 | 11 | -45 | 29 | -28
O=C(Nc1cccc(OC(F)(F)F)c1)c1ccc(-c2cccnc2)c2ccoc12 | -192 | -3 | -14 | -35 | -136 | -24
Cc1ccc(NC(=O)c2noc3c2CCCCC3)cc1 | -151 | 14 | -3 | -10 | -197 | 51*
CC(=O)CC(C)(C)n1nnc(-c2ccccc2)n1 | -23 | 5 | -6 | -3 | -7 | 92*
COc1cccc(/C=N/NC(=O)c2ccccc2)c1OS(=O)(=O)c1ccccc1 | 0 | 0 | -4 | -29 | -11 | 76*
Cc1cccc(-n2ccnc2SCC(=O)Nc2ccc3c(c2)OCCO3)c1 | -74 | -3 | 1 | 51* | -67 | 6
CC(NC(=O)c1cc(F)c(F)cc1Cl)C1CC2CCC1C2 (stereo not given) | 1 | 5 | 15 | 7 | 6 | 15
CCN1/C(=C/c2sc(-c3ccccc3C)c[n+]2C)Sc2ccccc21 | -76 | -36 | 34 | 47 | 38 | 63*
COc1ccccc1C1(O)CCN(CC(=O)Nc2nc(-c3ccccc3)cs2)CC1 | -23 | -8 | -16 | 44 | 10 | 55*
CC(C)[C@H](NC(=O)N1CC(=O)Nc2ccccc21)C(=O)N[C@H](Cc1ccccc1)C(=O)O | 2 | -9 | -3 | 5 | 4 | 11
CCN(c1ccccc1)S(=O)(=O)c1cccc(C(=O)OCC(=O)c2c(N)n(C)c(=O)n(C)c2=O)c1 | 8 | -3 | 22 | 11 | 32 | 1
Cc1[nH]c2c(ccc3cccnc32)c1C | -73 | 1 | -3 | -45 | -64 | -3
COc1cc2c(cc1NC(=O)C(C)Sc1ccc(NC(C)=O)cc1)oc1ccccc12 (stereo not given) | -92 | -17 | 10 | 8 | 15 | 66*
O=C(NC1CCCCC1)C1c2ccccc2OCC(=O)N1CCc1c[nH]c2ccccc12 (stereo not given) | 10 | / | / | 14 | / | 16
COc1cc(/C=N/NC(=O)c2cccc(C(=O)N/N=C/c3ccc(O)c(OC)c3)n2)ccc1O | 11 | 0 | -7 | -2 | 5 | 3
COc1ccc(N2CCN(c3cc(C(=O)NC4CCCCC4)ncn3)CC2)cc1OC | -2 | 2 | 6 | 1 | 3 | 3
CC(C)N(C(=O)N1CCN(c2ccnc3cc(Cl)ccc23)CC1)C(C)C | 20 | -3 | 3 | 26 | 54* | 19
O=S(=O)(CS(=O)(=O)c1ccccc1)c1ccccc1 | 10 | 3 | -9 | -2 | 16 | 16
O=C(Cn1[nH]c(=O)c2ccccc2c1=O)Nc1cccc(S(=O)(=O)N2CCCCCC2)c1 | 14 | 4 | 0 | 25 | 22 | 51*
SMILES | HIF-2a block | KKLEB cytotox | CF NFkB inh | TROY NFkB inh | Peg3 promoter | TWEAK Fn14 block
Cc1ccc(NC(=O)COc2cccc(C)c2C)cc1S(=O)(=O)N1CCCCCC1 | 1 | -6 | 39 | 29 | 2 | 21
O=C(CSc1nc2ccc(NC(=O)CSc3nnnn3-c3ccccc3)cc2s1)Nc1ccccc1 | -7 | -65* | 61* | 15 | 35 | -70
OCc1cn(-c2ccccc2)nc1-c1ccc(-c2nn(-c3ccccc3)cc2CO)cc1 | 11 | 5 | 11 | 27 | 19 | 52*
CN(Cc1cccc2cnccc12)C(=O)c1cc(COc2ccc(F)cc2F)on1 | -12 | 3 | -17 | 23 | 15 | 15
CCOC(=O)COc1ncn(-c2ccccc2)n1 | 8 | 2 | 1 | -33 | 19 | -27
Cc1ccc(S(=O)(=O)N2CCC(C(=O)N/N=C/c3ccccc3[N+](=O)[O-])CC2)cc1 | 9 | 3 | -21 | -14 | 35 | 19
CNC(=O)C[C@@H]1CC[C@@H]2[C@H](COC[C@H](O)CN2S(=O)(=O)c2ccccc2Cl)O1 | 9 | / | / | / | / | /
O=C1/C(=C\c2cc([N+](=O)[O-])ccc2O)SC(=S)N1Cc1ccc(Cl)cc1 | -18 | -41 | 11 | 53* | 97* | 72*
c1ccc(Nc2ccnc(Nc3ccccc3)n2)cc1 | -255 | -16 | 49 | 20 | -241 | 55*
O=C(CNC(=O)c1ccc(F)cc1)c1ccc(Cl)cc1 | -250 | 0 | -13 | -76 | -292 | -4
COc1ccc(C(CNC(=O)c2ccc(-c3ccccc3)cc2)N(C)C)cc1OC (stereo not given) | -16 | -11 | 14 | 0 | 12 | -1
O=C1c2c(Br)c(Br)c(Br)c(Br)c2C(=O)N1c1ccccn1 | 40 | 4 | -5 | 12 | 52* | 39
CC(=O)Nc1ccc(OS(=O)(=O)c2ccccc2C)cc1 | -34 | 3 | -6 | -30 | -20 | 11
CCC1C(=O)C(C)(C)C(=O)OC1c1ccc([N+](=O)[O-])cc1 (stereo not given) | 15 | 4 | -16 | 13 | -2 | 1
CCC(=O)Nc1cccc(-c2cc3ccccc3oc2=O)c1 | -47 | -6 | 6 | 63* | -179 | 60*
Cc1cc(Br)ccc1N=C1NC(=O)CS1 | 10 | 11 | -6 | 13 | 0 | 5
Cc1nc2ncnn2c(C)c1CCC(=O)N1CCN(c2ccccn2)CC1 | 8 | 1 | -1 | -14 | 9 | -9
Cc1ccc(NC(=O)N2CCCc3ccccc32)cc1C | -172 | 0 | -6 | 65* | -170 | 26
